Assay [1] is described as follows: TOX21_p53_BLA_p3_viability: Viability Assessment in the Tox21 HCT-116 p53 Agonism Beta-lactamase Assay, Phase 3 (AID 2283593).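 Note: cells exposed to compound for 16 h before reading.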 The procedure, abridged:
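HCT-116 cells (4000/well) rested 5 h at 37C, then got DMSO compounds by pin tool (217-fold dilution) for 16 h at 37C, 5% CO2. After the bla read, CellTiter-Glo was added and luminescence read at 30 min, room temperature.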

The target in assay [2] is Cellular tumor antigen p53 (Homo sapiens) (UniProt P04637). Description: TOX21_p53_BLA_p3_ratio: Tox21 HCT-116 p53 Agonism Beta-lactamase Assay, Ratio, Phase 3 (AID 2283596). The procedure, abridged: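 Cells were seeded at 4000/well, rested 5 h at 37C, then dosed with DMSO compound solutions (217-fold dilution) for 16 h. CCF4-AM substrate was loaded for 2 h at room temperature, and the 460/530 nm emission ratio was fitted for gain of signal versus DMSO.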
Sequence of Cellular tumor antigen p53 (Homo sapiens) (P04637 whole entry, looked up): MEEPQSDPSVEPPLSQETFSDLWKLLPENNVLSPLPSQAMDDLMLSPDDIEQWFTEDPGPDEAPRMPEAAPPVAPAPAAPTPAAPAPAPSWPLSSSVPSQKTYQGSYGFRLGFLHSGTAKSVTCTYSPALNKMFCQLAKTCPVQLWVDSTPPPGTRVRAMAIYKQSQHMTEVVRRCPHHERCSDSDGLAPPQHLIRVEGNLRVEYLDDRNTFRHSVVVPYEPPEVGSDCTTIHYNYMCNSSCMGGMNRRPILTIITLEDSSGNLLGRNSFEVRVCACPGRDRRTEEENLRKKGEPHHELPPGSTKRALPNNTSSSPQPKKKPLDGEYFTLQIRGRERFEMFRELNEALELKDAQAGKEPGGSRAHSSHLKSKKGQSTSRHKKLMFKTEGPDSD

A short description of assay [3]: TOX21_p53_BLA_p4_viability: Viability Assessment in the Tox21 HCT-116 p53 Agonism Beta-lactamase Assay, Phase 4 (AID 2283597).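 Note: hits lower the luminescence signal meaning cytotoxicity.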 Put shortly:
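Readout: ATP luminescence (CellTiter-Glo), measured 30 min after reagent addition at RT. The reagent followed a 2 h CCF4-AM incubation, and the cells had been exposed to compound for 16 h at 37C.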

Assay [4] in a line: TOX21_p53_BLA_p5_viability: Viability Assessment in the Tox21 HCT-116 p53 Agonism Beta-lactamase Assay, Phase 5 (AID 2283600). The procedure, abridged:
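Workflow: seed 4000 cells per well, wait 5 h, add compounds (DMSO, 217-fold dilution), incubate 16 h, load CCF4-AM 2 h, add CellTiter-Glo, read luminescence after 30 min.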

The target in assay [5] is Cellular tumor antigen p53 (Homo sapiens) (UniProt P04637). Description: TOX21_p53_BLA_p4_ratio: Tox21 HCT-116 p53 Agonism Beta-lactamase Assay, Ratio, Phase 4 (AID 2283601). Put shortly:
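HCT116 cells carrying an inducible beta-lactamase reporter were plated at 4000 cells/well, rested 5 h, then exposed to compounds in DMSO (217-fold dilution) for 16 h at 37C. CCF4-AM substrate was loaded 2 h at room temperature; 460/530 nm emission ratio scored gain-of-signal versus DMSO.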

Assay [6] in a line: Tanguay_ZF_120hpf_MORT_legacy: (Legacy) Oregon State University Tanguay Lab 120 Hour Post-fertilization zebrafish Assay for Mortality (AID 2283633). The procedure, abridged: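 5D WT zebrafish, chorion removed 4 hpf; 1 embryo/well from 6 hpf; static exposure to 120 hpf, 28C, dark, sealed. Final DMSO 0.64%. Readout: binary mortality, brightfield, 24 + 120 hpf; DMSO as negative control.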

A short description of assay [7]: Tanguay_ZF_120hpf_YSE_legacy: (Legacy) Oregon State University Tanguay Lab 120 Hour Post-fertilization zebrafish Assay for Yolk Sac Edema (AID 2283634). Put shortly:
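Dechorionate (pronase, 4 hpf) → place one 6 hpf embryo per well → static compound exposure, sealed and foil-covered, 28C, to 120 hpf → record yolk sac edema as present or absent. Final DMSO 0.64%.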

Assay [8] can be described thus: Tanguay_ZF_120hpf_AXIS_legacy: (Legacy) Oregon State University Tanguay Lab 120 Hour Post-fertilization zebrafish Assay for Body Axis Malformation (AID 2283635). Put shortly: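 Chorion is removed with pronase at 4 hpf, then single 6 hpf embryos are dosed (final DMSO 0.64%) and held statically at 28C in sealed, foil-covered plates. At 120 hpf body axis malformation is recorded as present or absent.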

The nature of assay [9]: Tanguay_ZF_120hpf_EYE_legacy: (Legacy) Oregon State University Tanguay Lab 120 Hour Post-fertilization zebrafish Assay for Eye Malformation (AID 2283636). Put shortly:
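Static waterborne exposure of dechorionated zebrafish embryos (strain Tropical 5D), 6 to 120 hpf, sealed plates at 28C, 0.64% DMSO vehicle. Eye malformation is scored as a binary endpoint, with gain of signal analysed relative to DMSO.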

Assay [10] in a line: Tanguay_ZF_120hpf_SNOU_legacy: (Legacy) Oregon State University Tanguay Lab 120 Hour Post-fertilization zebrafish Assay for Snout Malformation (AID 2283637). The procedure, abridged:
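Dechorionated zebrafish, individually housed from 6 hpf in covered, sealed wells at 28C with 0.64% DMSO vehicle, were examined at 120 hpf for snout malformation. Responses were binary and analysed positive-direction relative to DMSO.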

Assay [11] can be described thus: Tanguay_ZF_120hpf_JAW_legacy: (Legacy) Oregon State University Tanguay Lab 120 Hour Post-fertilization zebrafish Assay for Jaw Malformation (AID 2283638). Put shortly:
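Steps: dechorionate 4 hpf embryos (pronase); plate 1/well at 6 hpf; add test chemical, 0.64% DMSO final; seal, cover, hold at 28C statically to 120 hpf; score jaw defect presence/absence microscopically. Dead embryos not scored.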

Assay [12] in a line: Tanguay_ZF_120hpf_OTIC_legacy: (Legacy) Oregon State University Tanguay Lab 120 Hour Post-fertilization zebrafish Assay for Otic Vesicle Malformation (AID 2283639). The procedure, abridged: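 Brightfield scoring at 120 hpf, binary present/absent; DMSO negative control, 5uM trimethyltin chloride positive control. Static exposure at 28C, final DMSO 0.64% (vol/vol). Dead embryos not scored for malformation.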

The nature of assay [13]: Tanguay_ZF_120hpf_PE_legacy: (Legacy) Oregon State University Tanguay Lab 120 Hour Post-fertilization zebrafish Assay for Pericardial Edema (AID 2283640). Put shortly: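 Embryos from wild-type 5D adults were staged, then dosed in 0.64% DMSO. They were kept sealed in the dark at 28C until 120 hpf. Pericardial edema was then recorded as present or absent.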
Assay [14] can be described thus: Tanguay_ZF_120hpf_BRAI_legacy: (Legacy) Oregon State University Tanguay Lab 120 Hour Post-fertilization zebrafish Assay for Brain Malformation (AID 2283641). The procedure, abridged:
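Wild-type 5D larvae, static waterborne exposure to 120 hpf, 28C, 0.64% v/v DMSO. Brightfield scoring of brain defects, binary; dead embryos excluded. Positive ctrl 5uM trimethyltin chloride.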

Assay [15] in a line: Tanguay_ZF_120hpf_SOMI_legacy: (Legacy) Oregon State University Tanguay Lab 120 Hour Post-fertilization zebrafish Assay for Somite Malformation (AID 2283647). The procedure, abridged:
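Read-out: presence or absence of somite malformation in 120 hpf larvae, gain-of-signal relative to DMSO baseline. Embryos lacked chorion (pronase, 4 hpf) and were exposed statically from 6 hpf at 28C; dead larvae not scored.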

The nature of assay [16]: Tanguay_ZF_120hpf_PFIN_legacy: (Legacy) Oregon State University Tanguay Lab 120 Hour Post-fertilization zebrafish Assay for Pectoral Fin Malformation (AID 2283648).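 Note: each larva judged yes or no for fin defect by brightfield with dead larvae skipped.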 The procedure, abridged:
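Scoring of pectoral fin malformation was binary, made at 120 hpf on larvae exposed statically from 6 hpf after enzymatic chorion removal. Activity was fitted upward relative to DMSO controls at 0.64% (vol/vol).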

The nature of assay [17]: Tanguay_ZF_120hpf_CFIN_legacy: (Legacy) Oregon State University Tanguay Lab 120 Hour Post-fertilization zebrafish Assay for Caudal Fin Malformation (AID 2283649). The procedure, abridged: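 Binary presence or absence of caudal fin malformation at 120 hpf, read by brightfield microscopy, with DMSO as baseline. Larvae came from 5D wild-type embryos exposed statically from 6 hpf at 28C after pronase dechorionation.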

The nature of assay [18]: Tanguay_ZF_120hpf_PIG_legacy: (Legacy) Oregon State University Tanguay Lab 120 Hour Post-fertilization zebrafish Assay for Pigmentation Malformation (AID 2283650). The procedure, abridged: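 Endpoint is incidence of abnormal pigmentation at 120 hpf in dechorionated 5D zebrafish exposed singly from 6 hpf at 28C, DMSO vehicle at 0.64%. Embryos dying by 24 or 120 hpf are excluded from scoring.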

The nature of assay [19]: Tanguay_ZF_120hpf_CIRC_legacy: (Legacy) Oregon State University Tanguay Lab 120 Hour Post-fertilization zebrafish Assay for Circulatory Malformation (AID 2283651). The procedure, abridged:
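Static exposure, 6–120 hpf, 28C, sealed and dark; one dechorionated 5D embryo/well; DMSO 0.64% v/v final. Binary circulation endpoint by brightfield; dead embryos not scored.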

In assay [20] the target is Cellular tumor antigen p53 (Homo sapiens) (UniProt P04637). Description: TOX21_p53_BLA_p5_ratio: Tox21 HCT-116 p53 Agonism Beta-lactamase Assay, Ratio, Phase 5 (AID 2283599). The procedure, abridged:
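HCT-116 cells carrying a p53-inducible beta-lactamase reporter were seeded at 4000 cells/well and dosed after 5 h with compound in DMSO (217-fold dilution). After 16 h at 37C, CCF4-AM substrate was added for 2 h, and the 460/530 nm emission ratio was scored as gain-of-signal versus DMSO.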

Records with an inconclusive call do not appear. Where a structure was tested more than once in an assay, its records may differ in their call. Calls of active or inactive are those of the source. Rule for the calls: active = hit-call score of the fitted dose curve at least 0.9, where 1 is the maximum; inconclusive = response in the unintended direction; inactive = score below 0.9.

Consider `CN(C)CCO`, for which the outcome in assay [1], in assay [2], in [3], in [4], in [5] and in assay [6] was inactive. For the same molecule, the call in [7], in assay [8], in assay [9], in [10], in assay [11] and in assay [12] was inactive. Moreover, the outcome in assay [13], in assay [14], in assay [15], in assay [16], in assay [17] and in [18] was inactive. Also, in [19], the molecule was called inactive.

As a reminder, the AC50 is the concentration at which the activity in the assay is half-maximal. As for `CCC(C)c1cc([N+](=O)[O-])cc([N+](=O)[O-])c1O` (stereo unspecified), the result in [1], in [2], in [3], in assay [4], in [7] and in assay [8] was inactive. Further, the outcome in assay [9], in assay [10], in [11], in assay [12], in assay [13] and in assay [14] was inactive. The molecule was called inactive in [16], in assay [17], in [18] and in assay [19]. In addition, the AC50 is 984 nM (active) in assay [2] and 4.83 µM (active) in assay [5].

For the molecule `ClC1=C(Cl)[C@]2(Cl)[C@@H]3[C@@H](Cl)[C@H]4O[C@H]4[C@@H]3C1(Cl)C2(Cl)Cl`, the call in assay [1], in assay [2], in assay [20], in assay [4], in [6] and in assay [7] was inactive. Further, the result in assay [8], in assay [9], in assay [10], in assay [11], in assay [12] and in assay [13] was inactive. Further, the outcome in assay [14], in [15], in assay [16] and in [19] was inactive. Besides, the values for the AC50 in assay [3] and in assay [5] were 65.1 µM (active) and 72.3 µM (active), respectively.

In the case of `O=C(O)C(F)(F)C(F)(F)C(F)(F)C(F)(F)C(F)(F)C(F)(F)C(F)(F)C(F)(F)F`, the AC50 in [1] was 56.9 µM (active); in assay [3] it was 46.1 µM (active). Further, the result in assay [2], in assay [4], in [5], in assay [7], in assay [8] and in assay [9] was inactive. In addition, the result in assay [10], in assay [11], in assay [12], in assay [13], in assay [14] and in assay [16] was inactive. For the same molecule, the molecule was classed as inactive in assay [17], in assay [18] and in [19].

In the case of `C=CC(=O)NCNC(=O)C=C`, the call in assay [1], in [2], in [3], in assay [4], in assay [5] and in assay [7] was inactive. For the same molecule, the outcome in assay [8], in assay [9], in assay [10], in assay [11], in assay [12] and in assay [13] was inactive. The result in [14], in [16], in [17], in assay [18] and in assay [19] was inactive.

In the case of `Cc1ccccc1[N+](=O)[O-]`, the molecule was classed as inactive in assay [1], in assay [2], in assay [3], in [4], in [5] and in [7]. Besides, the result in assay [8], in [9], in assay [10], in assay [11], in assay [12] and in assay [13] was inactive. Also, the call in assay [14], in assay [16], in [17], in assay [18] and in assay [19] was inactive.

With `O=C(N[C@H]1CN2CCC1CC2)c1cc2ccoc2cn1`, the result in [1], in [2], in assay [3], in assay [20], in assay [4] and in assay [5] was inactive. Moreover, the molecule was called inactive in [6], in assay [7], in assay [8], in assay [9], in [10] and in assay [11]. The molecule was classed as inactive in assay [12], in [13], in [14], in assay [15], in assay [16] and in [17]. Besides, the call in assay [18] and in assay [19] was inactive.

(Values after PubChem BioAssay (EPA / NIEHS).)
